Reference: ChEMBL document CHEMBL3433997, “St. Jude Leishmania screening dataset” (2016)

Key:
Format in all cases: functional
[1] = biological target: Solute carrier family 2, facilitated glucose transporter member 1 (Homo sapiens) (UniProt P11166); assay: ST_JUDE_LEISH: Cytotoxicity at 2uM final concentration against transgenic Leishmania Mexicana promastigotes LmGLUT1 that are glucose transport deficient and complemented with the human glucose transporter GLUT1. Activity is measured by DNA content using SYBR green in vitro
[2] = biological target: Hexose transporter 1 (Plasmodium falciparum) (UniProt O97467); assay: ST_JUDE_LEISH: Cytotoxicity at 2uM final concentration against transgenic Leishmania Mexicana promastigotes LmPfHT that are glucose transport deficient and complemented with the Plasmodium falciparum hexose transporter. Activity is measured by DNA content using SYBR green in vitro
[3] = biological target: Glucose transporter (Leishmania mexicana) (UniProt O61059); assay: ST_JUDE_LEISH: Cytotoxicity at 2uM final concentration against transgenic Leishmania Mexicana promastigotes LmGT2 that are glucose transport deficient and complemented with the L. Mexicana glucose transporter 2. Activity is measured by DNA content using SYBR green in vitro

Sequence of Solute carrier family 2, facilitated glucose transporter member 1 (Homo sapiens) (P11166 whole entry): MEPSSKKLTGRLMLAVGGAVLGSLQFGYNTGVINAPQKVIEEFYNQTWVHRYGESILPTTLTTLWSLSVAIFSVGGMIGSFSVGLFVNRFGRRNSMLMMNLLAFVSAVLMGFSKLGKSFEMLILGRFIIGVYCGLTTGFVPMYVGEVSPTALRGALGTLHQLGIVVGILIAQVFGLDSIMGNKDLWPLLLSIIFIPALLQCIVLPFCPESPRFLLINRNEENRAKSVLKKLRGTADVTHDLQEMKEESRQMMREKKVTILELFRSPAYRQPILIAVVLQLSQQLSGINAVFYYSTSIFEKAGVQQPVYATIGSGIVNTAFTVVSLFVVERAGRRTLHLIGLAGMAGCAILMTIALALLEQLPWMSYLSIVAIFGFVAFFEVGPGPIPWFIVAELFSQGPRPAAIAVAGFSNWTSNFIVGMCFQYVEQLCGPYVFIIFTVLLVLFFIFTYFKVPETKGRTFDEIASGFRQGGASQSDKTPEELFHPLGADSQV

SMILES | inhibition [1] | inhibition [2] | inhibition [3]
Cc1ccc2nc(C)cc(N/N=C/c3ccc([N+](=O)[O-])o3)c2c1 | 14.9% | 12.8% | 9.98%
Cc1[nH]c(C)c(-c2ccc(-c3ccccc3F)nc2)c(=O)c1Cl | 1.2% | -2.36% | 1.16%
O=C(N[C@@H](Cc1ccccc1)[C@H](O)CNC1CCc2ccccc2C1)c1cc(C2CCCC2)cc(N2CCCC2=O)c1 (some centres undefined) | -3.59% | 2.21% | -4.47%
CN(c1ccc2c(c1)nc(NC(=O)C1(c3cc(F)ccc3F)CC1)n2C)c1ccnc(Nc2cccc(CS(C)(=O)=O)c2)n1 | -0.91% | 0.33% | -1.29%
Oc1c(CN2CCCC(C(F)(F)F)C2)cc(Cl)c2ccccc12 (centres undefined) | 1.85% | 2.27% | 3.06%
CC1(C)NC(N)=NC(=N)N1OCc1cccs1 | 10.6% | 7.52% | 7.36%
Cc1cccc2nc(-c3cccc(-c4ccc(NC(=O)c5cnn6cccnc56)cc4)c3)[nH]c12 | 11.4% | 9.77% | 7.27%
CC(C)COc1ccc(Cl)cc1Cc1ccc(-c2nc3cc(CCN4CCCC4)ccc3[nH]2)o1 | 0.75% | 3.33% | 2.08%
Cc1ccc(Cc2c[nH]c(NCCSCc3ccc(CN4CCOCC4)o3)nc2=O)cn1 | 2.52% | 0.59% | 3.98%
O=c1cc(NCCCNCc2cccc(I)c2)[nH]c2ccccc12 | 0.98% | 0.27% | -0.58%
COc1cccc(Nc2nc(Nc3cccc(C#N)c3)cc(C(F)(F)F)n2)c1 | 6.5% | 6.64% | 6.05%
CC1CN(c2ccc(NC(=O)c3ccc(F)cc3)cc2)CCN1Cc1cccc(F)c1 (centres undefined) | 3.88% | 2.84% | 4.01%
N#Cc1ccc(S(=O)(=O)N2C(c3cccc([N+](=O)[O-])c3)C(C(=O)c3ccccc3)N(C3CCCCC3)C2c2cccc([N+](=O)[O-])c2)cc1 (centres undefined) | 7.88% | 7.58% | 7.58%
O=C(Nc1cccc(-c2ccc(NCCCN3CCCC3)nc2)c1)c1ccccc1 | 5.13% | 6.59% | 0.77%
N#Cc1ccc(CN2CCC(Oc3ccc(NC(=O)c4ccccc4)cc3Cl)CC2)cc1 | 0.83% | -1.16% | 1.28%
Cc1cccc2nc(-c3cccc(-c4cccc(CNCc5cnn(-c6ccccc6)n5)c4)c3)[nH]c12 | 0.8% | 1.43% | 2.51%
OC(CN1CCN(c2cccc(Cl)c2)CC1)C(c1ccccc1)c1ccccc1 (centres undefined) | -1.02% | 2.99% | -2.94%

SMILES | inhibition [1] | inhibition [2] | inhibition [3]
O=C(Nc1cccc(-c2ccc(-c3nc4cc(C(F)(F)F)ccc4[nH]3)cc2)c1)c1ccoc1 | -0.21% | 1.44% | 0.98%
Cc1nn(-c2ccccc2)c2sc(C(=O)N(CCCN(C)C)c3nc(-c4ccccc4)cs3)cc12 | 1.15% | 3.31% | 0.07%
CCCCN1C(=O)C2CC(=O)CC(C3CCCCC3)C2C1=O (centres undefined) | 0.97% | 0.42% | 2.77%
OCCN1CCN(Cc2ccc(-c3cccc(-c4nc5cc(F)ccc5[nH]4)c3)cc2)CC1 | 2.82% | -0.2% | 0.18%
COc1ccccc1CNc1ncc(-c2ccsc2)c(-c2nccs2)n1 | 0.14% | 0.8% | -0.05%
COc1ccc(-c2c(C(F)(F)F)nn(C)c2NC(=O)Nc2ccc(F)cc2F)cc1 | -1.15% | -0.84% | 1.24%
CC(C)NCc1ccc(-c2ccc(NS(=O)(=O)c3cccc4cccnc34)cc2)cc1 | 16.1% | 14.5% | 12.7%
Cn1cc(CCNc2ccnc(NCCc3coc4ccccc34)n2)c2ccccc21 | 8.67% | 6.89% | 2.14%
O=C(C=Cc1ccc(Br)cc1)N1CCC(CCN2CCC(c3c[nH]c4ccccc34)CC2)CC1 | 4.46% | 8.48% | 4.25%
O=C(NC1CCN(c2ncc(C(F)(F)F)cc2Cl)CC1)c1cccs1 | -1.13% | -1.85% | -3.08%
Cc1cc(Nc2ccncc2)n2nc(C)c(-c3ccccc3Cl)c2n1 | 2.97% | 1.58% | 6.28%
CC(=O)Nc1ccccc1OCc1cc2cc(C(=O)N3CCC(N4C(=O)OCc5ccccc54)CC3)ccc2o1 | 4.21% | 2.89% | 4.49%
CC1CN(Cc2ccc(-c3ccc(-c4nc5cc(F)ccc5[nH]4)cc3)cc2)CC(C)O1 (centres undefined) | 6% | 6.63% | 3.77%
CCCNCc1ccc(-c2ccc(CN(CCOC)C(=O)CCC(=O)c3ccc(OC)c(F)c3)cc2)nc1 | 0.12% | 3.36% | 1.5%
c1csc(-c2ccc3c(c2)CC(NCc2c[nH]c4cnccc24)C3)c1 (centres undefined) | 4.86% | 5.34% | 5.84%
CCCCCCNc1c2ccccc2nc2ccccc12 | 4.99% | 9.27% | 3.25%
